Consider 37 compounds from PubChem BioAssay AID1117283 (Broad Institute, 2014).

Results with a measured potency or affinity are listed apart. Activity calls are given as the source filed them.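 How the source made its calls: active means fluorescent signal decreased by at least 40%; inconclusive means no clear call, values can overlap the other calls; inactive means the rest, including activity opposite to the expected direction.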

The assay in a line: fibronectin fibrillogenesis inhibitors in fibroblasts, dose response, AH1F cells, Alexa488-fibronectin fluorescence, cherry-pick, set 2 (AID 1117283).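 Further: AH1F fibroblasts given Alexa488-labelled fibronectin at 24 nM final.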 As to conditions: Alexa488-fibronectin deposition fluorescence, overnight; series mostly up to 35 µM; activity change, negative = inhibition: at the top concentration.
Regarding `CO[C@@H]1CN(C)C(=O)c2ccc(NC(=O)c3ccc(-c4ccccc4)cc3)cc2OC[C@H](C)NC[C@H]1C`, the “activity change, negative = inhibition” value is 9.78% [at 30 µM] (inactive).
The value for `COC(=O)C[C@H]1CC[C@H]2[C@H](COc3ccc(NC(=O)Cc4cccs4)cc3C(=O)N2C)O1` was -7.38% (inactive); that for `Cc1ccc(NC(=O)COC(=O)c2cc(Cl)ccc2[N+](=O)[O-])c(C)c1` was -7.04% (inactive).
With `N#C[C@H]1[C@H](c2ccccc2C2=CCCCC2)[C@H](CO)N1S(=O)(=O)c1ccccc1`, the “activity change, negative = inhibition” value was -0.083% (inactive).
With `O=C(c1cccnc1)N1C[C@@H]2[C@H](c3ccccc31)[C@@H](CO)N2CC1CCCC1`, the “activity change, negative = inhibition” value is -3.72% (inactive).
With `C[C@@H]1CN([C@@H](C)CO)C(=O)c2cc(-c3ccccc3)cnc2O[C@@H]1CN(C)C(=O)c1cccc(F)c1`, the “activity change, negative = inhibition” value is -1.84% (inactive).
Take `CC(C)(C)[S@@](=O)N1Cc2cc(C(=O)NCc3ccccc3F)nc(-c3cccc(-c4ccncc4)c3)c2[C@H]1CCO`: the “activity change, negative = inhibition” value is 5.11% (inactive).
Take `C[C@@H]1CN([C@H](C)CO)C(=O)c2cc(-c3ccccc3)cnc2O[C@@H]1CN(C)Cc1ccccc1`: the “activity change, negative = inhibition” value was 2.01% (inactive).
The value for `COc1ccc(Cl)cc1NC(=O)CSc1nc(Nc2ccccc2)nc(N2CCOCC2)n1` was 27.7% (inactive); that for `Nc1nc(-c2cc3c(cc2Cl)OCCO3)cs1` was 11.5% (inactive); that for `C[C@H](CO)N1C[C@H](C)[C@H](CN(C)C(=O)c2cccc(F)c2)Oc2ncc(-c3ccccc3)cc2C1=O` was 2.78% (inactive).
As for `COC(=O)c1c(NC(=O)CN2CCN(c3ccccc3Cl)CC2)sc(C)c1C`, the “activity change, negative = inhibition” value is 3.46% (inactive).
Next, `O=C(OCC(O)C(O)COC(=O)c1ccccc1)c1ccccc1` (configuration not stated): -5.12% (inactive).
As for `CO[C@@H]1CN(C)C(=O)c2ccc(NC(=O)Nc3ccc(Cl)c(Cl)c3)cc2OC[C@@H](C)NC[C@@H]1C`, the “activity change, negative = inhibition” value is 14.5% (inactive).
For `N#Cc1ccc(-c2ccc3c(c2)[C@@H]2[C@@H](CCN2S(=O)(=O)c2cccc(F)c2)[C@@H](CO)N3)cc1`, the “activity change, negative = inhibition” value is 2.96% (inactive).
Next, `C[C@H](O)C#Cc1ccc2c(c1)O[C@H](CN(C)C)[C@H](C)CN([C@@H](C)CO)S2(=O)=O`: -8.27% (inactive).
In the case of `CO[C@@H]1CN(C)C(=O)c2cc(NC(=O)Nc3cc(Cl)cc(Cl)c3)ccc2OC[C@H](C)NC[C@H]1C`, the “activity change, negative = inhibition” value is 25.1% (inactive).
In the case of `Cc1ccc(CS(=O)Cc2ccc(C(=O)NC3CCCC(C)C3C)o2)cc1` (configuration not stated), the “activity change, negative = inhibition” value was -3.83% (inactive).
Take `CCc1nc2c(OCCc3cccc(OC)c3)cccn2c1N(C)C(=O)c1ccc(C)cc1`: the “activity change, negative = inhibition” value is 0.686% (inactive).
`COc1cccc(S(=O)(=O)N2CC[C@@H]3[C@H]2c2cc(-c4ccc(C#N)cc4)ccc2N[C@@H]3CO)c1`: the “activity change, negative = inhibition” value was 0.219% (inactive).
As to `C[C@H]1CN([C@@H](C)CO)C(=O)c2cccc(NC(=O)Nc3ccc(C(F)(F)F)cc3)c2O[C@@H]1CN(C)C(=O)Nc1cccc2ccccc12`, the “activity change, negative = inhibition” value was 4.08% (inactive).
`N#Cc1ccc(-c2ccc3c(c2)[C@H]2[C@H](CCN2S(=O)(=O)c2cccc(F)c2)[C@@H](CO)N3)cc1`: the “activity change, negative = inhibition” value is 8.8% (inactive).
As to `O=S(=O)(c1ccccc1F)N1CC[C@@H]2[C@H](CO)Nc3ccc(-c4cccc(F)c4)cc3[C@@H]21`, the “activity change, negative = inhibition” value was -7.86% (inactive).
With `C[C@H](O)C#Cc1ccc2c(c1)O[C@@H](CN(C)C)[C@H](C)CN([C@H](C)CO)S2(=O)=O`, the “activity change, negative = inhibition” value was -5.23% (inactive).
Turning to `CCS(=O)(=O)c1ncc(Cl)c(C(=O)Nc2ccc(S(=O)(=O)N3CCC(C)CC3)cc2)n1`, the “activity change, negative = inhibition” value was -6.19% (inactive).
On to `COc1cccc(CNC(=O)CCc2nnc3ccc(NCCCN4CCCC4=O)nn23)c1`, for which the “activity change, negative = inhibition” value is 0.665% (inactive).
As to `CO[C@@H]1CN(C)C(=O)c2ccc(NC(=O)c3ccc(-c4ccccc4)cc3)cc2OC[C@@H](C)NC[C@H]1C`, the “activity change, negative = inhibition” value is -2.89% (inactive).
With `CC(NC(=O)CSc1ccc(S(=O)(=O)N2CCOCC2)cn1)c1ccc(Cl)cc1Cl` (configuration not stated), the “activity change, negative = inhibition” value was 2.14% (inactive).
Regarding `N#C[C@H]1[C@@H](c2ccccc2C2=CCCCC2)[C@@H](CO)N1S(=O)(=O)c1ccccc1`, the “activity change, negative = inhibition” value was 2.55% (inactive).
Take `COc1ccccc1N(CC(=O)N(CC(C)C)CC(C)C)S(=O)(=O)c1cccs1`: the “activity change, negative = inhibition” value is 2.52% (inactive).
Regarding `CCc1ccc(NC(=O)CSc2nnc(-c3ccco3)o2)cc1`, the “activity change, negative = inhibition” value was -4.56% (inactive).
Next, `C[C@H]1CN([C@@H](C)CO)C(=O)c2cc(NC(=O)C3CCCCC3)ccc2O[C@@H]1CN(C)Cc1ccc(-c2ccccc2)cc1`: -0.105% (inactive); `C[C@H]1CN([C@@H](C)CO)C(=O)c2cc(NC(=O)C3CCCCC3)ccc2O[C@H]1CN(C)Cc1ccc(-c2ccccc2)cc1`: 12.3% (inactive).
As for `COc1ccc(C)cc1N(CC(=O)Nc1cccc(N(C)S(C)(=O)=O)c1)S(C)(=O)=O`, the “activity change, negative = inhibition” value was -1.69% (inactive).
In the case of `CN(C)C(=O)c1ccc(-c2ccc3c(c2)[C@H]2[C@H](CCN2C(=O)c2ccc(F)cc2)[C@@H](CO)N3C)cc1`, the “activity change, negative = inhibition” value is 9.06% [at 30 µM] (inactive).
As to `O=S(=O)(c1cccc(F)c1)N1CC[C@H]2[C@H](CO)Nc3ccc(-c4cccc(F)c4)cc3[C@H]21`, the “activity change, negative = inhibition” value is -8.58% (inactive).
On to `OC(CNC1CCCc2ccccc21)COc1c(Cl)cccc1Cl` (configuration not stated), for which the “activity change, negative = inhibition” value was 1.93% (inactive).
